In PubChem BioAssay AID1159580 (chemical genetic matrix, 2015):
The campaign covered roughly 5,500 compounds. About 2,000 (36%) were called active. Another 18% or so got no clear call; they are omitted. No stated cut-off is given here; in the data, active means normalized growth mostly below about 0.91 (no sharp cut-off); inconclusive means no clear call, values can overlap the other calls; inactive means mostly above about 0.92. This is one part of the list.

Test: chemical genetic growth profiling, strain panel (AID 1159580);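 further: tested at 20 µM; growth read once vehicle control cultures reached saturation at 30 °C; 1 = growth at the plate median or of vehicle wells; lower values mean less growth of the strain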
Conditions: S. cerevisiae deletion strains, growth OD

Measured: normalized growth

COc1ccc2c(c1)OCC(Cc1ccc(O)c(OC)c1)C2=O (stereo not given)
inactive: locus YAL021C, strain ccr4, hits give low values 0.982 | locus YAL026C, strain drs2, hits give low values 0.982 | locus YAL030W, strain snc1, hits give low values 0.968 | locus YBL061C, strain skt5, hits give low values 0.978 | locus YBR009C, strain hhf1, hits give low values 0.972 | locus YBR023C, strain chs3, hits give low values 0.97 | locus YBR171W, strain sec66, hits give low values 0.969 | locus YBR231C, strain swc5, hits give low values 0.971 | locus YBR279W, strain paf1, hits give low values 0.982 | locus YCL011C, strain gbp2, hits give low values 0.953 | locus YCL016C, strain dcc1, hits give low values 0.97 | locus YCL061C, strain MRC1, hits give low values 0.971 | locus YCL069W, strain vba3, hits give low values 0.979 | locus YCR088W, strain abp1, hits give low values 0.965 | locus YDL005C, strain med2, hits give low values 0.965 | locus YDL040C, strain nat1, hits give low values 0.972 | locus YDR001C, strain nth1, hits give low values 0.967 | locus YDR069C, strain doa4, hits give low values 0.963 | locus YDR137W, strain rgp1, hits give low values 0.922 | locus YDR159W, strain sac3, hits give low values 0.957 | locus YDR195W, strain ref2 0.958 | locus YDR297W, strain sur2, hits give low values 0.98 | locus YDR334W, strain swr1, hits give low values 0.949 | locus YDR335W, strain msn5, hits give low values 0.985 | locus YDR392W, strain spt3, hits give low values 0.882 | locus YEL003W, strain gim4, hits give low values 0.98 | locus YEL037C, strain rad23, hits give low values 0.97 | locus YEL061C, strain CIN8 (second series), hits give low values 0.977 | locus YER015W, strain faa2, hits give low values 0.974 | locus YER016W, strain bim1, hits give low values 0.969 | locus YER111C, strain swi4, hits give low values 0.999 | locus YER155C, strain BEM2 (second series), hits give low values 0.974 | locus YFR010W, strain ubp6, hits give low values 0.949 | locus YGL167C, strain pmr1, hits give low values 0.974 | locus YGL173C, strain kem1, hits give low values 0.973 | locus YGL227W, strain vid30, hits give low values 0.979 | locus YGL240W, strain doc1, hits give low values 0.96 | locus YGL253W, strain hxk2, hits give low values 0.974 | locus YHR013C, strain ard1, hits give low values 1 | locus YHR027C, strain rpn1, hits give low values 0.963 | locus YHR030C, strain SLT2, hits give low values 1.03 | locus YHR079C, strain IRE1, hits give low values 1.03 | locus YHR142W, strain chs7, hits give low values 0.943 | locus YJL092W, strain hpr5, hits give low values 0.932 | locus YJL095W, strain BCK1 (second series), hits give low values 0.98 | locus YJL095W, strain BCK1, hits give low values 1.05 | locus YJL115W, strain asf1, hits give low values 0.951 | locus YJL129C, strain trk1, hits give low values 0.943 | locus YJL154C, strain vps35, hits give low values 0.973 | locus YJL164C, strain tpk1, hits give low values 0.968 | locus YJL166W, strain qcr8, hits give low values 0.991 | locus YJL187C, strain SWE1, hits give low values 0.998 | locus YJR066W, strain TOR1, hits give low values 0.966 | locus YKL160W, strain elf1, hits give low values 0.985 | locus YKR026C, strain gcn3, hits give low values 0.967 | locus YKR091W, strain srl3, hits give low values 0.965 | locus YLL001W, strain dnm1, hits give low values 0.954 | locus YLL026W, hits give low values 0.975 | locus YLL041C, strain sdh2, hits give low values 0.966 | locus YLR027C, strain aat2, hits give low values 0.964 | locus YLR113W, strain HOG1, hits give low values 0.979 | locus YLR221C, strain rsa3, hits give low values 0.982 | locus YLR258W, strain gsy2, hits give low values 0.961 | locus YLR262C, strain YPT6 (second series), hits give low values 0.949 | locus YLR320W, strain mms22, hits give low values 0.983 | locus YLR342W, strain FKS1, hits give low values 0.979 | locus YLR357W, strain rsc2, hits give low values 0.965 | locus YLR370C, strain arc18, hits give low values 0.948 | locus YLR384C, strain iki3, hits give low values 0.981 | locus YML120C, strain ndi1, hits give low values 0.971 | locus YMR058W, strain fet3, hits give low values 0.964 | locus YMR125W, strain sto1, hits give low values 0.948 | locus YMR129W, hits give low values 0.974 | locus YMR205C, strain PFK2, hits give low values 0.974 | locus YMR231W, strain pep5, hits give low values 0.99 | locus YNL071W, strain lat1, hits give low values 0.986 | locus YNL183C, strain NPR1, hits give low values 0.964 | locus YNL209W, strain ssb2, hits give low values 0.988 | locus YNL248C, strain rpa49, hits give low values 0.971 | locus YNL322C, strain KRE1 (second series), hits give low values 0.977 | locus YNR049C, strain mso1, hits give low values 0.965 | locus YOR001W, strain rrp6, hits give low values 0.982 | locus YOR070C, strain gyp1, hits give low values 0.993 | locus YOR080W, strain dia2, hits give low values 0.97 | locus YOR083W, strain WHI5, hits give low values 0.971 | locus YOR106W, strain vam3, hits give low values 0.952 | locus YOR231W, strain MKK1, hits give low values 1.06 | locus YOR265W, strain rbl2, hits give low values 0.975 | locus YOR270C, strain vph1, hits give low values 0.951 | locus YOR290C, strain snf2, hits give low values 0.965 | locus YPL051W, strain arl3, hits give low values 0.983 | locus YPL078C, strain atp4, hits give low values 0.978 | locus YPL106C, strain sse1, hits give low values 0.914 | locus YPL240C, strain hsp82, hits give low values 0.957 | locus YPL256C, strain CLN2, hits give low values 1.03
